Bioassay records: PubChem BioAssay, several laboratories
Compounds with a hit are over-represented: about 2% of the library has one in this group of screens.
PrPC TRFRET – inhibitors of human cell surface prion protein PrPC, primary screen, cell-based, TR-FRET | Major prion protein (Homo sapiens), P04156 | hit rate 0.43% among 370,000 | AID 720596, 2013 | TR-FRET read-out | inhibition, % at 13.8 µM; in the data active = inhibition above about 24%; note: 0% = median of the test wells and 100% = reference compound wells
PfHsp40 yeast – rescue of yeast from PfHsp40 toxicity, primary screen, S. cerevisiae, ATP luminescence. growth rescue, % at 12.5 µM. S. cerevisiae expressing PfHsp40, growth rescue. hit rate 0.68% among 340,000; in the data active = growth rescue above about 28%, passing the limit was not always enough;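 note: yeast W303a lacking pdr1 and pdr3 grown in galactose medium; growth measured after three days at 30 °C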
Y pestis TopoI – Yersinia pestis topoisomerase I inhibitors, primary screen, biochemical, cleavage product accumulation, plate reader, single point; DNA topoisomerase I (Yersinia pestis CO92); Y. pestis Topo-I cleavage product accumulation; activity, % at 10 µM; hit rate 0.064% among 360,000; AID 504884, 2011; in the data active = activity above about 50%, passing the limit was not always enough
CCHFV vOTU inh – CCHFV vOTU protease inhibitors, primary screen, biochemical, Pep-AMC substrate, fluorescence | inhibition, % at 11.5 µM | Crimean-Congo hemorrhagic fever virus L polyprotein viral ovarian tumor (vOTU) protease … | hit rate 0.55% among 370,000; in the data active = inhibition above about 30%; note: 0% = vehicle wells with enzyme and 100% = no enzyme wells
BJeLR lethal – MLPCN primary cell-based screen for lethality selective to Ras in HRASV12 cells. inhibition, % (test concentration not listed). hit rate 0.17% among 300,000. BJeLR (HRASV12) viability, CellTiter-Glo ATP luminescence, 48 h. AID 1554, 2009; in the data active = inhibition above about 50%
PrP UTR inh – inhibition of PrP 5' UTR reporter expression; cell-based PrP 5' UTR mRNA reporter, plate reader; inhibition, % (no concentration beside the values); hit rate 0.35% among 340,000; in the data active = inhibition above about 52%; note: 0 = median of the neutral control wells
The depositor's hits bear a star; · = no result given; ! = not active in a repeat.

SMILES | PrPC TRFRET | PfHsp40 yeast | Y pestis TopoI | CCHFV vOTU inh | BJeLR lethal | PrP UTR inh
C=C(C)COc1ccc(-c2[nH]ncc2-c2ccc(OC)cc2)c(O)c1 | 10 | 92* | -5 | 0 | 3 | -7
O=[N+]([O-])c1cc([N+](=O)[O-])c2nonc2c1Nc1ccccc1O | -15 | 1 | -7 | -1 | 1 | -26
CC(NCCN(C)C)C1CCC2C3CCc4cc(O)ccc4C3CCC12C (stereo not drawn) | -13 | 63* | 4 | 7 | · | -20
CN(C)S(=O)(=O)c1ccc(N2CCCC2)c(C(=O)Nc2ccccc2N2CCOCC2)c1 | -3 | 0 | 1 | 6 | · | -31
Cc1ccc(S(=O)(=O)NC23CC4CC(CC(C4)C2)C3)cc1 | 6 | 107* | 20 | 9 | · | 12
Cc1ccc(-n2c(SCC(=O)Nc3ccc4c(c3)OCCO4)nnc2-c2ccccn2)cc1 | 11 | · | · | -3 | · | ·
COC(=O)C1=C(C)N(Cc2ccccc2C(F)(F)F)C(=NCC2CC2)NC1c1cccc(F)c1 (stereo not drawn) | 5 | · | · | 20 | · | ·
O=C(CSc1nnc(-c2cccnc2)n1-c1ccc(Cl)cc1)Nc1ccccc1-c1ccccc1 | 4 | · | · | 2 | · | ·
O=C(Cn1c(-c2cncs2)nc2ccccc21)N1CCOCC1 | -13 | · | · | -10 | · | ·
Cc1ccc(Nc2nc(N)nc(-c3oc4ccccc4c3C)n2)cc1 | · | 3 | 15 | · | 36 | 70*
COc1ccc(-n2c(COc3ccccc3)nnc2SCc2nc3ccccc3[nH]2)cc1 | -4 | · | · | -2 | · | ·
CCOC(=O)c1c(N2C(=O)CC(Sc3ccccc3C(=O)O)C2=O)sc2c1CCCC2 (stereo not drawn) | 1 | 41* | 16 | 15 | 6 | -22
CC(C)(C)OC(=O)NC1CCN(c2nc(-c3ccc(Br)cc3)cs2)CC1 | 1 | · | · | · | · | ·
Cc1ccc2nc(N3C(=O)CNC3=S)sc2c1 | 17 | 2 | -3 | -1 | 8 | -91
Nc1c2ccccc2nc2ccccc12 | 12 | 2 | -12 | -103 | 89*! | -31
O=C(Nc1ccccc1)c1ccc2nc(-c3ccco3)c(-c3ccco3)nc2c1 | -16 | 1 | -12 | 48* | 4 | -9
O=C(CNC(=O)c1ccccc1Cl)N/N=C/c1ccc2c(c1)OCO2 | 4 | 0 | 2 | -7 | -2 | -33
CC(C)(C)OC(=O)N1CCC2CCN(CCc3ccccc3)CC21 (stereo not drawn) | -1 | · | · | 8 | · | ·
Cc1ccccc1C(=O)NNC(=S)NC(=O)c1ccc(Cl)cc1Cl | 1 | 395* | -9 | 11 | -3 | -32
O=C(CSc1nnc(-c2cccnc2)n1Cc1ccco1)Nc1ccc(Cl)c(Cl)c1 | 3 | · | · | 2 | · | ·
Cc1ccc(S(=O)(=O)c2ccc([N+](=O)[O-])cn2)cc1 | 70* | 164* | -1 | 10 | 23 | -2
O=C(N/N=C1/CC2CCC1C2)c1cc2ccccc2cc1O (stereo not drawn) | -4 | 33* | -17 | 22 | -11 | -11
CC(C)NC(=O)N[C@H]1C[C@@H]2O[C@@H](CO)CC[C@@H]2O[C@@H]1CCc1ccc(-c2ccccc2F)cc1 | -6 | · | · | 1 | · | ·
O=C(CN1CC(=O)Nc2ccccc21)Nc1ccc(F)c(F)c1 | -4 | 43* | 0 | -2 | -15 | -15
Cc1ccc(CNC(=O)CCn2cc(-c3ccc(C)cc3)nc2CCN)cc1 | -3 | 40* | 13 | -8 | · | -23
CCn1nnnc1NCc1ccc(N2CCCC2)cc1 | 0 | 0 | -4 | 20 | -1 | -19
CC(C)(C)C(=O)OC12CCCN(C1)/C(=C/c1cccc(Cl)c1)C2 (stereo not drawn) | 5 | · | · | 10 | · | ·
O=C(C[n+]1cccc(Br)c1)c1ccc(-c2ccccc2)cc1 | -3 | 54* | 1 | -3 | 3 | -11
CCSc1nsc(NC(=O)Nc2cccc(F)c2)n1 | 40* | -2 | 0 | -9 | 15 | -34
COc1cc(OC)cc(-c2sc3ccc(OC)cc3c2C#CC2(N)CCCCC2)c1 | 10 | 34* | 0 | 11 | · | -11
